The values that follow come from PubChem BioAssay AID449762 (Southern Research Specialized Biocontainment Screening …, 2010).

Screen size: about 330,000 compounds; about 1,900 (0.58%) were called active. Inconclusive results (about 4%) are left out. No stated cut-off is given here; in the data, inconclusive means inhibition above about 70% without an active follow-up result; inactive means below that. Not all results are given here. Results with a measured potency or affinity are listed apart.

This assay is described as follows: M. tuberculosis growth inhibition, HTS (AID 449762).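 Further: bacterial growth assessed after seven days of incubation.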 As to conditions: M. tuberculosis H37Rv growth inhibition, 7H9 media; at 25 µM; active compounds read high.
With `O=C(c1ccco1)N1CCN(C(=S)Nc2ccc(Br)cc2Cl)CC1`, the inhibition was -10.4% (inactive).

Take `COc1cccc(-c2cc(C(=O)O)no2)c1`: the inhibition was -0.44% (inactive).

Consider `COC(=O)c1cc(-c2ccccc2)on1`, for which the inhibition is 69.8% (inactive).

Take `CCOc1ccc(NC(=O)COc2nsnc2N2CCOCC2)cc1`: the inhibition is -1.39% (inactive).

In the case of `CCN(c1ccccc1)S(=O)(=O)c1ccc(Cl)c(NC(=O)COC(=O)c2ccc[nH]c2=O)c1`, the inhibition was -8.08% (inactive).

`CCCCCCn1nc(C(=O)OCC(=O)c2c(N)n(C)c(=O)n(C)c2=O)c2ccccc2c1=O`: the inhibition is 9.07% (inactive).

For the molecule `COc1ccc(C2=NCCn3nc4cc(OC)ccc4c32)cc1`, the inhibition is 1.06% (inactive).

As for `COc1ccc2c3n(nc2c1)CCN=C3c1ccc(Cl)cc1`, the inhibition is 4.84% (inactive).

On to `O=C(NCCCn1ccnc1)c1cc2cc([N+](=O)[O-])ccc2oc1=O`, for which the inhibition is -5.35% (inactive).

With `Cc1ccc2[nH]c(C)c(CCNC(=O)c3c(N)no[n+]3[O-])c2c1`, the inhibition was -0.11% (inactive).

Regarding `O=C(NC1CCCCC1)C(c1cccs1)N(CC1CCCO1)C(=O)c1csnn1` (configuration not stated), the inhibition was -12% (inactive).

In the case of `CC(=O)c1ccc(S(=O)(=O)N2CCc3ccccc3C2)cc1`, the inhibition is 0.34% (inactive).

Turning to `CCOC(=O)N1CCN(C(=O)CSc2nnc(-c3ccccc3OC)o2)CC1`, the inhibition was 41.9% (inactive).

As for `CC1CC(C)CN(C(=O)CSc2nnc(-c3ccc(Cl)s3)o2)C1` (configuration not stated), the inhibition was 20.5% (inactive).

Take `O=C(c1cc2n(n1)C(C(F)(F)F)CC(c1ccc(F)cc1)N2)N1CCCC1` (configuration not stated): the inhibition was -3.19% (inactive).

Consider `O=C(Nc1cccnc1Cl)c1cccc(F)c1`, for which the inhibition was 9.84% (inactive).

Regarding `CC(C)NC(=O)COC(=O)c1cc(Br)ccc1Cl`, the inhibition is 21.9% (inactive).

Consider `CC(C)(C)NC(=O)COC(=O)c1ccc(F)cc1Cl`, for which the inhibition is 49.4% (inactive).

On to `COc1ccc(NC(=O)CCC(=O)Nc2nnc(C3CCCCC3)s2)c(OC)c1`, for which the inhibition is 7.63% (inactive).

As to `OCC1(Cc2cccc(Cl)c2)CCCN(Cc2ccc(F)c(F)c2)C1` (configuration not stated), the inhibition is 16.1% (inactive).

With `Cc1cc(CN2CCCC(CO)(Cc3cccc(Cl)c3)C2)n[nH]1` (configuration not stated), the inhibition was 2.25% (inactive).

On to `c1ccc(-c2nc3ccccc3[nH]2)cc1`, for which the inhibition was 9.27% (inactive).

For `c1ccc2nc3c(nc2c1)[nH]c1ccccc13`, the inhibition was -2.41% (inactive).

Consider `CC1(C)Cc2c(cnn2-c2cccc(F)c2)C(NC(=O)CSc2ccncc2)C1` (configuration not stated), for which the inhibition was -11.2% (inactive).

`CCCCN1C(=N)N([C@@H](C)CN2CCC[C@H]2CN2C(N)=NC[C@H]2CC(C)C)C[C@H]1[C@H](C)CC`: the inhibition was -9.24% (inactive).

Regarding `O=c1c2ccccc2oc2ccc(NCCCn3ccnc3)cc12`, the inhibition was -0.23% (inactive).

As for `O=c1c2ccccc2oc2cc(NCCCn3ccnc3)ccc12`, the inhibition is 64.1% (inactive).
